# Measurements as given in PubChem BioAssay (NCATS).
# Inconclusive results are not listed. Where a call stands in place of a potency, no number is given. Values without a mark were called inactive. Active and inactive are the calls of the source. Unless noted, the call rests on the fitted dose curve; in most records, active means well fitted curve in the direction sought with a large enough effect; inconclusive means small, poorly fitted or top-dose-only effect, or another doubt; inactive means no such curve, though single readings can be large; an effect the other way counts as inactive or inconclusive.
# Assays:
# [1] = NS1 protein of Zika virus - qHTS assay to identify small molecule inhibitors in human HEK 293 cells (AID 1347053); further: series mostly up to about 46 µM; nearly all actives have a fitted effect of over 55% in size
# How it was run: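 Readout was TR-FRET using paired anti-NS1 antibodies after 24 h infection of HEK 293 cells with ZIKV MR766 (MOI = 0.5). Compound preceded virus by 1 h; reduced signal reflects lower NS1 expression.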
# [2] = qHTS for Inhibitors of the Functional Ribonucleoprotein Complex (vRNP) of Lassa (LASV) Arenavirus: LASV Primary Screen - GLuc reporter signal (AID 1347082; calls by dose curve; tested in HEK293 reporter line; further: series mostly up to about 57 µM; nearly all actives have a fitted effect of over 60% in size)
# [3] = qHTS for Inhibitors of the Functional Ribonucleoprotein Complex (vRNP) of Lassa (LASV) Arenavirus: Viability assay - alamar blue signal for LASV Primary Screen (AID 1347083; calls by dose curve; tested in HEK293 reporter line; further: nearly all actives have a fitted effect of over 80% in size; further: potency means the concentration at half of the fitted maximal effect; on activity change, negative = reduced viability: series mostly up to about 57 µM)
# [4] = qHTS for Inhibitors of the Functional Ribonucleoprotein Complex (vRNP) of Lymphocytic Choriomeningitis Arenaviruses (LCMV): Viability assay - alamar blue signal for LCMV Primary Screen (AID 1347085; calls by dose curve; tested in HEK293 reporter line; further: nearly all actives have a fitted effect of over 80% in size; further: potency means the concentration at half of the fitted maximal effect; on activity change, negative = lower viability: series mostly up to about 57 µM)
# [5] = biological target: Nucleoprotein (Lymphocytic choriomeningitis virus (strain Armstrong)) (UniProt P09992); experiment: qHTS for Inhibitors of the Functional Ribonucleoprotein Complex (vRNP) of Lymphocytic Choriomeningitis Arenaviruses (LCMV): LCMV Primary Screen - GLuc reporter signal (AID 1347086; calls by dose curve; further: series mostly up to about 57 µM; nearly all actives have a fitted effect of over 70% in size)
# [6] = qHTS of pediatric cancer cell lines to identify multiple opportunities for drug repurposing: Primary screen for TC32 cells (AID 1347089); further: nearly all actives have a fitted effect of over 60% in size; further: potency means the concentration at half of the fitted maximal effect
# How it was run: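 In the primary qHTS, MIPE compounds were tested at 11 concentrations (0.78 nM to 46 µM) and NPC compounds at 8 (0.59 nM to 46 µM) on TC32 cells for 48 h. CellTiter-Glo luminescence gave viability.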
# [7] = qHTS of pediatric cancer cell lines to identify multiple opportunities for drug repurposing: Primary screen for SJ-GBM2 cells (AID 1347091); further: potency means the concentration at half of the fitted maximal effect
# How it was run: (§1)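 Viability measured as metabolically active cells via CellTiter-Glo luminescence following 48 hours of compound exposure, 11-point dilutions in confirmatory testing. 500-1,000 cells/well plated 5 hours before dosing; controls were DMSO and 2.3 µM bortezomib.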
# [8] = qHTS of pediatric cancer cell lines to identify multiple opportunities for drug repurposing: Primary screen for A673 cells (AID 1347092); further: nearly all actives have a fitted effect of over 45% in size; further: potency means the concentration at half of the fitted maximal effect
# How it was run: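 48 h compound exposure, A673, 500-1,000 cells/well, 37 degrees C/5% CO2. MIPE: 11-point, 0.78 nM-46 µM; NPC: 8-point, 0.59 nM-46 µM (final). Readout CellTiter-Glo luminescence after 15 min RT.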
# [9] = qHTS of pediatric cancer cell lines to identify multiple opportunities for drug repurposing: Primary screen for NB-EBc1 cells (AID 1347095); further: potency means the concentration at half of the fitted maximal effect
# How it was run: (§2)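 Plated cells (500-1,000 per well, growth media) were allowed to settle for 5 hours, treated with compound dilutions for 48 hours, then lysed with CellTiter-Glo for 15 min at room temperature before luminescence reading.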
# [10] = qHTS of pediatric cancer cell lines to identify multiple opportunities for drug repurposing: Primary screen for U-2 OS cells (AID 1347096); further: nearly all actives have a fitted effect of over 50% in size; further: potency means the concentration at half of the fitted maximal effect
# How it was run: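 Viability after 48 h compound treatment at 37C, 500-1,000 cells/well, read as ATP luminescence with CellTiter-Glo. Primary screens used 11-point (MIPE, 0.78 nM-46 µM) or 8-point (NPC, 0.59 nM-46 µM) final concentrations; follow-up screens used 11-point dilutions.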
# [11] = qHTS of pediatric cancer cell lines to identify multiple opportunities for drug repurposing: Primary screen for DAOY cells (AID 1347090); further: nearly all actives have a fitted effect of over 55% in size; further: potency means the concentration at half of the fitted maximal effect
# How it was run: as §1
# [12] = qHTS of pediatric cancer cell lines to identify multiple opportunities for drug repurposing: Primary screen for BT-37 cells (AID 1347094); further: potency means the concentration at half of the fitted maximal effect
# How it was run: as §2
# [13] = qHTS of pediatric cancer cell lines to identify multiple opportunities for drug repurposing: Primary screen for Saos-2 cells (AID 1347097); further: nearly all actives have a fitted effect of over 40% in size; further: potency means the concentration at half of the fitted maximal effect
# How it was run: as §2
# [14] = qHTS of pediatric cancer cell lines to identify multiple opportunities for drug repurposing: Primary screen for SK-N-MC cells (AID 1347093); further: potency means the concentration at half of the fitted maximal effect
# How it was run: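 Metabolically active cells were quantified by ATP-dependent luminescence (CellTiter-Glo, 15 min at room temperature) following 48 h treatment. Cells had been plated at 500-1,000 per well and settled for 5 h beforehand.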
# Sequence of Nucleoprotein (Lymphocytic choriomeningitis virus (strain Armstrong)) (P09992 whole entry, looked up): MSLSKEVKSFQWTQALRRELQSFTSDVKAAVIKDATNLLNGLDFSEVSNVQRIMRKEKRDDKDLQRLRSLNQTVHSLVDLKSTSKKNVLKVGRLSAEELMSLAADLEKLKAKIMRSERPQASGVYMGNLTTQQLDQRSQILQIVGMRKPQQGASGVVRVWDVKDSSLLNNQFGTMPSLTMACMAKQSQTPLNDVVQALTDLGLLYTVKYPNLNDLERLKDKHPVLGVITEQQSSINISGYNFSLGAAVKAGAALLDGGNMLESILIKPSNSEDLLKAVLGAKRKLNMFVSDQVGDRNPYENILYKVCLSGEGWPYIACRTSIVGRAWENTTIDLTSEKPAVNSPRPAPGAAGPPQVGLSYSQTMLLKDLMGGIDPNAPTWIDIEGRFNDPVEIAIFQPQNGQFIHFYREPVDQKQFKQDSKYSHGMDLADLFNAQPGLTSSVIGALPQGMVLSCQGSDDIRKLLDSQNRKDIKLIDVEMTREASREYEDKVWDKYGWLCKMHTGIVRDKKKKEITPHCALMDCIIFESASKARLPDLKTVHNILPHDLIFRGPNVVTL
compound,measurement,setting,value
O=c1c(C2CC(c3ccc(-c4ccc(Br)cc4)cc3)Cc3ccccc32)c(O)sc2ccccc12 (stereo unspecified),outcome,[1],inactive
same,Potency,[2],inactive
same,Potency,[3],inactive
same,Potency,[4],inactive
same,Potency,[5],inactive
same,Potency,[6],inactive
same,Potency,[7],11900 nM (active)
same,Potency,[8],inactive
same,Potency,[9],7500 nM (active)
same,Potency,[10],inactive
CCCCNC(=O)NS(=O)(=O)c1ccc(N)cc1,Potency,[2],inactive
same,Potency,[3],inactive
same,Potency,[4],inactive
same,Potency,[5],inactive
Cc1ncc([N+](=O)[O-])n1CC(C)O (stereo unspecified),Potency,[2],inactive
same,Potency,[3],inactive
same,Potency,[4],inactive
CC(C)(C)C1CCC(CC2=C(O)c3ccccc3C(=O)C2=O)CC1 (stereo unspecified),Potency,[2],inactive
same,Potency,[3],inactive
same,Potency,[4],inactive
C[C@]12CCC(=O)C=C1CC[C@@H]1[C@@H]2CC[C@@]2(C)[C@H]1CC[C@]2(C)O,outcome,[1],inactive
same,Potency,[2],inactive
same,Potency,[3],inactive
same,Potency,[4],inactive
same,Potency,[5],inactive
same,Potency,[6],inactive
same,Potency,[11],inactive
same,Potency,[8],inactive
same,Potency,[12],inactive
same,Potency,[10],inactive
C[C@]12Cc3cn[nH]c3C[C@@H]1CC[C@@H]1[C@@H]2CC[C@@]2(C)[C@H]1CC[C@]2(C)O,outcome,[1],inactive
same,Potency,[2],inactive
same,Potency,[3],inactive
same,Potency,[4],inactive
same,Potency,[5],inactive
same,Potency,[6],inactive
same,Potency,[8],inactive
same,Potency,[12],inactive
same,Potency,[13],26600 nM (active)
Cc1nc2ccc(CN(C)c3ccc(C(=O)N[C@@H](CCC(=O)O)C(=O)O)s3)cc2c(=O)[nH]1,Potency,[2],inactive
COCCCOc1ccnc(CS(=O)c2nc3ccccc3[nH]2)c1C (stereo unspecified),Potency,[2],inactive
same,Potency,[3],inactive
COc1cc(C)c(Cc2cnc(N)nc2N)cc1OC,Potency,[2],inactive
same,Potency,[3],inactive
same,Potency,[4],inactive
same,Potency,[5],inactive
C[C@]12CC[C@H]3[C@@H](CCC4=CC(=O)CC[C@@H]43)[C@@H]1CC[C@@H]2OC(=O)CCc1ccco1,outcome,[1],inactive
same,Potency,[2],inactive
same,Potency,[3],inactive
same,Potency,[4],inactive
same,Potency,[5],inactive
same,Potency,[6],inactive
same,Potency,[11],inactive
same,Potency,[8],inactive
same,Potency,[14],inactive
same,Potency,[12],inactive
same,Potency,[9],inactive
same,Potency,[10],inactive
CC(C(=O)O)c1ccc2c(c1)CC(=O)c1ccccc1S2 (stereo unspecified),Potency,[2],inactive
same,Potency,[3],inactive
COc1cccc2c1C(=O)c1c(O)c3c(c(O)c1C2=O)C[C@@](O)(C(=O)CO)CC3OC1CC(N2CCOC(OC)C2)C(O)C(C)O1 (stereo partly specified),outcome,[1],inactive
same,Potency,[6],26.4 nM (active)
same,Potency,[11],42.2 nM (active)
same,Potency,[8],26.6 nM (active)
same,Potency,[14],8.4 nM (active)
same,Potency,[12],27.6 nM (active)
same,Potency,[10],266 nM (active)
CCn1cc(C(=O)O)c(=O)c2cnc(N3CCCC3)nc21,"activity change, negative = inhibition",[2],2.17% [at 11.5 µM]
same,"activity change, negative = reduced viability",[3],9.34% [at 11.5 µM]
same,"activity change, negative = lower viability",[4],6.9% [at 11.5 µM]
same,"activity change, negative = inhibition",[5],14.6% [at 11.5 µM]
Cc1onc(-c2ccccc2)c1C(=O)N[C@@H]1C(=O)N2[C@@H](C(=O)O)C(C)(C)S[C@@H]12,Potency,[2],inactive
same,Potency,[3],inactive
C[C@]12CC[C@H]3[C@@H](CC[C@@]45O[C@H]4C(O)=C(C#N)C[C@]35C)[C@H]1CC[C@H]2O,outcome,[1],inactive
same,Potency,[2],inactive
same,Potency,[3],inactive
same,Potency,[7],inactive
same,Potency,[8],18700 nM (active)
same,Potency,[14],3320 nM (active)
same,Potency,[12],inactive
same,Potency,[10],inactive
C[C@]12CC[C@@H]3c4ccc(OC(=O)N(CCCl)CCCl)cc4CC[C@H]3[C@@H]1CC[C@@H]2O,outcome,[1],inactive
same,Potency,[2],inactive
same,Potency,[3],inactive
same,Potency,[4],inactive
same,Potency,[5],inactive
same,Potency,[6],inactive
same,Potency,[11],inactive
same,Potency,[8],inactive
same,Potency,[14],inactive
same,Potency,[12],inactive
same,Potency,[10],inactive
O=C(O)c1ccccc1-c1ccc(C(F)(F)F)cc1,Potency,[2],inactive
same,Potency,[3],inactive
CCCN(CCC)C(=O)Cc1c(-c2ccc(Cl)cc2)nc2ccc(Cl)cn12,outcome,[1],inactive
same,Potency,[2],inactive
same,Potency,[3],inactive
same,Potency,[4],inactive
same,Potency,[5],inactive
same,Potency,[6],inactive
same,Potency,[11],inactive
same,Potency,[14],16800 nM (active)
same,Potency,[12],inactive
same,Potency,[9],inactive
same,Potency,[10],inactive
same,Potency,[13],inactive
CC[N+]1(CC)CCC(OC(=O)C(O)(c2ccccc2)c2ccccc2)C1 (stereo unspecified),outcome,[1],inactive
same,Potency,[2],inactive
same,Potency,[3],inactive
same,Potency,[4],inactive
same,Potency,[5],inactive
same,Potency,[6],inactive
same,Potency,[11],inactive
same,Potency,[7],inactive
same,Potency,[8],inactive
same,Potency,[12],inactive
same,Potency,[9],inactive
same,Potency,[10],inactive
same,Potency,[13],inactive
O=c1[nH]c(=O)n([C@H]2C[C@H](O)[C@@H](CO)O2)cc1F,Potency,[2],inactive
CCOc1ccc2nc3cc(N)ccc3c(N)c2c1,Potency,[2],inactive
CO[C@H]1C[C@@H]2CC[C@@H](C)[C@@](O)(O2)C(=O)C(=O)N2CCCC[C@@H]2C(=O)O[C@H]([C@@H](C)C[C@@H]2CC[C@H](O)[C@H](OC)C2)CC(=O)[C@H](C)C=C(C)[C@@H](O)[C@@H](OC)C(=O)[C@H](C)C[C@H](C)C=CC=CC=C1C,Potency,[2],inactive
same,Potency,[3],2.7 nM (active)
same,Potency,[4],12.2 nM (active)
O=C1c2ccccc2C(=O)C1C(=O)C(c1ccccc1)c1ccccc1,outcome,[1],inactive
same,Potency,[2],inactive
same,Potency,[3],inactive
same,Potency,[4],inactive
same,Potency,[5],inactive
same,Potency,[11],26600 nM (active)
same,Potency,[12],inactive
same,Potency,[10],inactive
CC1CCc2c(N3CCC(O)CC3)c(F)cc3c(=O)c(C(=O)O)cn1c23 (stereo unspecified),Potency,[2],inactive
same,Potency,[3],inactive
same,Potency,[4],inactive
same,Potency,[5],inactive
